Assay results from PubChem BioAssay (EPA / NIEHS).
The source made the active and inactive calls. Rule for the calls: active = hit-call score of the fitted dose curve at least 0.9, where 1 is the maximum; inactive = score below 0.9.

Assay: ATG_DR4_LXR_CIS: Attagene CIS-FACTORIAL HepG2 Assay for human Liver X Receptor (LXR), DR4 submotif (AID 2282929)
Conditions: HepG2 Attagene DR4 cis-reporter, mRNA transcription; actives raise or lower the signal
Procedure, shortened: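 Fluorescence intensity of labelled reporter cDNA fragments, separated by capillary electrophoresis, gives the signal. HepG2 cells bearing cis-regulated reporter constructs were treated 24 h; activity fitted bidirectionally relative to DMSO negative control.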

| Structure (SMILES) | outcome | AC50 |
| --- | --- | --- |
| CCCSP(=S)(OCC)Oc1ccc(Cl)cc1Cl (centres undefined) | inactive |  |
| CCC[CH2][Sn]([CH2]CCC)([CH2]CCC)[CH2]CCC |  | 3.31 µM (active) |
| Cc1cc(Cl)ccc1O | inactive |  |
| O=[N+]([O-])c1cccc2ccccc12 | inactive |  |
| ClCCCCl | inactive |  |
| CNC(=O)CSP(=O)(OC)OC | inactive |  |
| N#Cc1ccccc1N | inactive |  |
| Cc1ccc2nc3sc(=O)sc3nc2c1 |  | 22.4 µM (active) |
| O=C(O)c1cc(I)cc(I)c1I | inactive |  |
| O=C(NC(=O)c1c(F)cccc1F)Nc1cc(Cl)c(F)c(Cl)c1F |  | 0.512 µM (active) |
| CCN(CCO)CCO | inactive |  |
| C1CN2CCN1CC2 | inactive |  |
| C=C(C)[C@@H]1CC=C(C=O)CC1 | inactive |  |
| CC1(C)[C@H](/C=C2\CCSC2=O)[C@@H]1C(=O)OCc1coc(Cc2ccccc2)c1 |  | 17.9 µM (active) |
| O=c1nc(O)n(Cl)c(=O)n1Cl | inactive |  |
| [F][Sn]([c]1ccccc1)([c]1ccccc1)[c]1ccccc1 |  | 0.528 µM (active) |
| O=C1C[C@@H]2OCC=C3CN4CC[C@]56c7ccccc7N1[C@H]5[C@H]2[C@H]3C[C@H]46 | inactive |  |
| C=CC(=O)NC(C)(C)CC(C)=O | inactive |  |
| OCCCCO | inactive |  |
| N#CS | inactive |  |

| Structure (SMILES) | outcome | AC50 |
| --- | --- | --- |
| OC(c1ccc(Cl)cc1)(c1ccc(Cl)cc1)c1cccnc1 |  | 11.1 µM (active) |
| O=[N+]([O-])c1ccccc1O | inactive |  |
| CCOc1cc(C=O)ccc1O | inactive |  |
| C=CCOC(F)(C(F)(F)F)C(F)(F)F | inactive |  |
| Cc1cc(Cl)ccc1OC(C)C(=O)O (centres undefined) | inactive |  |
| Brc1ccc(Br)cc1 | inactive |  |
| CNC(=O)N(C)c1nc2ccccc2s1 | inactive |  |
| O=[N+]([O-])c1cc([As](=O)(O)O)ccc1O | inactive |  |
| Cc1c([N+](=O)[O-])c(C)c([N+](=O)[O-])c(C(C)(C)C)c1[N+](=O)[O-] |  | 60.7 µM (active) |
| CCCSP(=S)(OCC)Oc1ccc(SC)cc1 (centres undefined) | inactive |  |
| C#C[C@]1(O)CC[C@H]2[C@@H]3CCC4=CC(=O)CC[C@]4(C)[C@H]3CC[C@@]21C | inactive |  |
| O=NN1CCCCCCC1 | inactive |  |
| BrCCCCBr | inactive |  |
| CC(C)CP(=S)(S)CC(C)C | inactive |  |
| O=c1[nH]c(=O)n(Cl)c(=O)n1Cl | inactive |  |
| CC(C)=CC1C(C(=O)OCc2cccc(Oc3ccccc3)c2)C1(C)C (centres undefined) |  | 22.3 µM (active) |
| CCOP(=S)(OCC)Oc1ccc(Cl)cc1Cl | inactive |  |
| CCN(CC)C(=O)C(Cl)=C(C)OP(=O)(OC)OC | inactive |  |
| CC(C)(C1CCC(O)CC1)C1CCC(O)CC1 (centres undefined) | inactive |  |
